# Screens (PubChem BioAssay)
# In the library only some 6.7% were active in any assay of this set; here they are far more common.
# PINK1 expr mod – changes PINK1 expression. PINK1 immunofluorescence, high-content cytometry, 24 h. Potency, µM (series often up to 76.6 µM), without a hit: at the top dose activation (PINK1 increase), hits mostly activators. hit rate 0.2% among 410,000; active = well fitted activation curve with a large enough effect; inconclusive = small, poorly fitted or top-dose-only effect; cell line not stated here; also: % of control where 0% means no effect; nearly all actives have a fitted effect of over 65% in size
#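 Cells are seeded, rested 12 hours, then given compound at five concentrations or DMSO for 24 hours. After fixation, blocking and antibody staining, PINK1 amount and mitochondrial localization are scored; CCCP serves as control.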
# MCF10A rerep – inducers of DNA re-replication in MCF 10A breast cells. Potency, µM (highest dose often 46.1 µM), for inactives: at the top dose activity, positive = re-replication, hits mostly activators. AID 624296. hit rate 2.9% among 350,000. MCF 10A DNA re-replication, Hoechst nuclear intensity, 48 h; also: % of control where 0% means no effect; nearly all actives have a fitted effect of over 50% in size
# KB-3-1 cytotox – kills parental KB-3-1 adenocarcinoma cells; KB-3-1 viability, CellTiter-Glo ATP luminescence, 72 h; hit rate 1.4% among 400,000; AID 1347075; Potency, µM (highest dose often 46.1 µM), most hits filed as cytotoxic; also: % is scaled to controls: 0 for no effect and ±100 for the full control effect; nearly all actives have a fitted effect of over 60% in size
#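 Multi-concentration cytotoxicity screen in KB-3-1 cells grown in DMEM lacking phenol red with 10% FBS. After 72 h at 37 °C with compound, ATP-dependent luminescence was recorded.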
# KB-V1 cytotox – kills drug-selected multidrug resistant KB-V1 cells; KB-V1 MDR cells viability, CellTiter-Glo, 72 h; Potency, µM (top dose mostly 46.1 µM), hits mostly cytotoxic; hit rate 3.4% among 400,000; AID 1347076; also: % is scaled to controls: 0 for no effect and ±100 for the full control effect; nearly all actives have a fitted effect of over 60% in size
#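 Cytotoxicity toward P-gp-expressing KB-V1 cells was determined as loss of CellTiter-Glo luminescence after 72 h at 37 degrees C. Compounds were tested in quantitative HTS format across a concentration range, with curves fitted to normalized data.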
# SW480 rerep – DNA re-replication induction in SW480 cells; Potency, µM (highest dose often 46.1 µM), without a hit: at the highest dose re-replication activation, actives largely listed as activators; hit rate 1.8% among 340,000; SW480 DNA re-replication, Hoechst DNA content imaging, 48 h; AID 624297; also: % of control where 0% means no effect; nearly all actives have a fitted effect of over 55% in size
#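 Quantitative HTS format with DMSO vehicle controls; 48 hr drug incubation at 37 C, then 40 min Hoechst staining and scanning imager measurement at 405 nm excitation.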
# * = called active by the depositor; i = inactive; ? = inconclusive; nt = no result given; ! = not confirmed by another sample; [ ] = remark or other dose. Unless noted, calls follow the shape of the dose curve; as a rule, active = well fitted curve in the direction sought with a large enough effect; inconclusive = small, poorly fitted or top-dose-only effect, or another doubt; inactive = no such curve, though single readings can be large; an effect the other way counts as inactive or inconclusive. Potency is read from the fitted curve at half-maximal effect.
SMILES,PINK1 expr mod,MCF10A rerep,KB-3-1 cytotox,KB-V1 cytotox,SW480 rerep
O=C(COc1ccc(/C=N/NC(=O)c2cc3ccccc3o2)cc1Br)Nc1ccccc1,-3%,?,13µM*,?,?
COC(=O)c1cc2c(ccn2-c2ccc(F)cc2)n1Cc1cccc(OC)c1,5%,?,i,13µM*,?
CCC(=O)Nc1cccc(C(=O)/C=C/c2cc(Br)ccc2OC)c1,-3%,2.9µM*,i,18µM*,3.7µM*
CCNc1nc(NC(C)(C)C)nc(N2CCCCC2)n1,16%,18µM*,?,i,15µM*
CCN(CC)C(=O)Oc1cc(=O)n2c3c(cccc13)CCC2,3%,1%,i,16µM*,-5%
O=C(NC1CCCCCC1)c1cccnc1Sc1ccccc1,2%,?,i,23µM*,-2%
Cc1ccc2nc(-c3sc4nc(C)cc(C)c4c3N)[nH]c2c1,14%,10µM*,?,?,12µM*
COc1ccc(NS(=O)(=O)c2cc([N+](=O)[O-])ccc2NN=Cc2ccccc2OCC(=O)O)cc1,2%,21µM*,i,i,?
O=C(C(=O)N1CCN(c2ccccc2)CC1)c1ccco1,nt,nt,i,i,nt
Cc1ccc(S(=O)(=O)c2c(N)n(/N=C/c3ccco3)c3nc4ccccc4nc23)cc1,1%,?,i,i,-7%
CCCCCn1c(=NC(=O)c2cccnc2)c(C#N)cc2c(=O)n3cccc(C)c3nc21,2%,13µM*,i,i,8.2µM*
O=C(Nc1cccc(C(=O)NC2CCCC2)c1)c1ccccc1,0%,2%,i,i,0%
CCSc1nnc(NC(=O)c2cccc(OCc3c(C)noc3C)c2)s1,2%,?,i,i,6%
O=C(NS(=O)(=O)Nc1ccc(Br)cn1)c1c[nH]c2ccccc12,-1%,-6%,i,i,-5%
CCN(Cc1ccccc1)C(=O)CCc1c(C)nc2c(c(C)nn2-c2ccc(C)c(C)c2)c1C,-1%,nt,i,i,nt
CCCCCc1nnc(N)s1,-3%[38.3 µM],1%,i,i,-4%
CN1/C(=C/C(=O)C2CC2)C(C)(C)c2ccccc21,1%,-14%,i,i,8%
O=c1oc2ccccc2cc1-c1csc(Nc2nc3c(F)cccc3s2)n1,10%,5.8µM*,16µM*,?,nt
O=S(=O)(c1ccccc1C(F)(F)F)N1CCN(c2nc(-c3ccccc3)nc3ccccc23)CC1,-1%,nt,?,i,nt
COc1ccccc1N1CCN(c2ccc(=O)n(CC(=O)O)n2)CC1,4%,nt,i,i,nt
COc1cccc(C(=O)N2CCCc3ccccc32)c1,10%[38.3 µM],2%,i,?,-2%
CSc1ccccc1NC(=O)Nc1cccc(Cl)c1Cl,21%[38.3 µM],23µM*,i,?,6%
COc1cc(C#Cc2c(-c3ccccc3)n(C)c3ccccc23)cc(OC)c1,0%,?,i,i,13%
Cc1ccccc1C(=O)N1CCC[C@@H]1C(=O)N1CCC[C@H]1C(=O)NCc1ccncc1,0%,nt,i,i,nt
CCOC(=O)N1CCN(C(=O)c2ccc(Cn3c(=S)[nH]c4ccc(Br)cc4c3=O)cc2)CC1,25µM*,4%,?,i,?
SMILES,PINK1 expr mod,MCF10A rerep,KB-3-1 cytotox,KB-V1 cytotox,SW480 rerep
CCOC(=O)CNC(=S)N(Cc1ccccc1F)C1CCCCC1,0%,9%,i,?,?
CCOc1cc(C(=S)N2CCOCC2)ccc1OS(=O)(=O)c1ccc(C)cc1,1%,0%,i,i,2%
Nn1cnc2c(c1=O)C1(CCCCC1)Cc1ccccc1-2,5%,?,?,?,?
COc1ccc(OCCn2c(NC(=O)c3ccco3)nc3ccccc32)cc1,-2%,12µM*,i,i,4.1µM*
CC(=O)Oc1ccc(Cn2c(C)c(C(=O)NCc3ccc4c(c3)OCCO4)sc2=O)cc1,2%,nt,i,?,nt
CCOC(=O)c1ccc(NC(=O)c2sc3nc(N4CCOCC4)c4c(c3c2N)CCCC4)cc1,-1%,2.1µM*,i,i,?
Cc1ccc(S(=O)(=O)c2ccc([N+](=O)[O-])o2)cc1,-5%,?,?,13µM*,?
CCOc1ccc(Cl)cc1-c1cc(C(=O)Nc2ccc(C(C)C)cc2)[nH]n1,3%,nt,i,i,nt
Cc1nn(-c2cc(N3CCCCC3)ccc2N)c(=O)c2ccccc12,2%[38.3 µM],-1%,i,i,0%
CC(=O)N1CC(C)Sc2ccc(S(=O)(=O)NCc3ccc(Cl)cc3)cc21 (configuration not stated),0%,12%,23µM*,i,?
COc1nc(OC)nc(N2CCC(C(=O)NCc3cccs3)CC2)n1,1%,-2%,i,18µM*,-16%
COc1ccc2c(n1)Sc1nc3ccccc3nc1N2,?,21µM*,i,i,?
CCSc1ncc(Cl)c(C(=O)Nc2sc3c(c2C(=O)NCc2cccnc2)CCCC3)n1,11µM*,11%,i,?,11%
COc1cccc(OC)c1C(=O)Nn1c(-c2cccc(C)c2)nc2ccccc2c1=O,-1%,19%,i,i,26%
O=C(CSc1ncnc2nc[nH]c12)c1ccccc1,4%,?,?,?,4%
Cc1cc(C)n(-c2cccc(C(=O)NCC3Cc4cc(Cl)cc(-c5cnccn5)c4O3)c2)n1 (configuration not stated),0%,nt,nt,nt,nt
Cc1ccnc(NC(=O)c2ccc3c(c2)NC(=O)C(C)S3)c1 (configuration not stated),2%,3%,18µM*,i,5%
O=C(Nc1ccc(Cl)c([N+](=O)[O-])c1)c1ccc2c(c1)OCCO2,-1%,10%,i,13µM*,12%
COc1cc2c(cc1OC)C(c1ccc(-c3cc(Cl)ccc3Cl)o1)=NCC2,2%,?,?,5.2µM*,16µM*
O=C(CNC(=O)c1ccccc1Cl)c1ccccc1,-1%,-5%,i,i,-1%
